This is a sample that favours compounds with a hit; in the whole collection about 6% have one here.
D3 antag: antagonists of human D3 dopamine receptor; hit rate 2.5% among 360,000; D3R cells, DiscoveRx beta-arrestin luminescence, antagonist mode; hits give low values; max response, negative = inhibition, %; AID 652054; P35462; in the data active = max response below about -50%; also: % is scaled to controls: 0 for no effect and ±100 for the full control effect
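Cells expressing the human receptor were seeded at 1500 cells/well, incubated overnight at 37 degrees C in 5% CO2, then exposed to library compounds with dopamine controls for 90 minutes at 37 degrees C before luminescent detection.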
D1 antagonist: human D1 dopamine receptor antagonism | P21728 | HEK293 TREx D1 cells, calcium flux, dopamine EC80; hits give low values | activity change, negative = inhibition, % at 10 µM | hit rate 3.2% among 360,000 | AID 504652; in the data active = activity change below about -30%; also: % is scaled to controls: 0 for no effect and ±100 for the full control effect
Target sequence (P21728 whole entry, looked up): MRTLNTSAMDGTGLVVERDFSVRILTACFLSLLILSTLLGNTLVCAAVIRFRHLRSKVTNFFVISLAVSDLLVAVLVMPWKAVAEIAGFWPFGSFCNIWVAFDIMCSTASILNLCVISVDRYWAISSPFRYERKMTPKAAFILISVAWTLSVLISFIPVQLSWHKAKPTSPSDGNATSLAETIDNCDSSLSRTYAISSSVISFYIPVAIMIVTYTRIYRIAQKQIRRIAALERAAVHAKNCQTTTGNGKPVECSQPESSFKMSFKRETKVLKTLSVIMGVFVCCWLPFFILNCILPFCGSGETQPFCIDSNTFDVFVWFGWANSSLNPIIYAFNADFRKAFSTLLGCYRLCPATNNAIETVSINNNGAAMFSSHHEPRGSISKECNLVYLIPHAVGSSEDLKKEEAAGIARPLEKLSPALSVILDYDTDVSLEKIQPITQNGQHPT
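Tetracycline-induced HEK293 Trex D1 cells, force-coupled to calcium, dye-loaded; compounds added and read 180 s, then EC80 dopamine added and calcium flux tracked kinetically another 180 s.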
D1 PAM: enhances dopamine response at the human D1 receptor. hit rate 0.036% among 360,000. HEK293 TREx D1 cells, calcium flux, dopamine EC20 potentiation. potentiation, % at 10 µM; in the data active = potentiation above about 30%; also: 0% is about no effect
D1 agonist: agonists of human D1 dopamine receptor; hit rate 1% among 360,000; HEK293 T-REx D1 cells, calcium flux, agonist mode; activation, % at 2 µM; P21728; AID 504660; in the data active = activation above about 30%; also: 0% is about no effect
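Inducible HEK293 T-REx D1 cells, force-coupled to calcium signalling, were plated at 4000 cells/well with tetracycline and held overnight at 30 C. After no-wash calcium dye loading, compound-evoked calcium rise over 180 s flagged agonists.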
D3 ag: agonists of human D3 dopamine receptor | P35462 | D3R DiscoveRx beta-arrestin cells, luminescence, 90 min | max activation, % | hit rate 0.58% among 410,000 | AID 652048; in the data active = max activation above about 30%; also: 0% is about no effect
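Cells at 1500/well, incubated overnight, then treated with pinned compounds (dopamine as control) for 90 min at 37 degrees C. DiscoveRx reagent added for 30 - 60 minutes at room temperature; luminescence read.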
* = called active by the depositor.

`CCN(CC)CCNC(=O)c1ccccn1` gave D3 antag -1, D1 antagonist -32*, D1 PAM 0, D1 agonist 1 and D3 ag -2.
For Cc1cc(C)c(S(=O)(=O)/N=C2/C=C(Sc3ncn[nH]3)C(=O)c3ccccc32)cc1C the results were D3 antag -69*, D1 antagonist 16, D1 PAM 1, D1 agonist 0 and D3 ag -9.
`Cc1ccc(N=Cc2sc(O)c3ccccc23)c(C)c1` gave D3 antag 35, D1 antagonist -5, D1 PAM -1, D1 agonist 47* and D3 ag 7.
`Cc1nc2ccn(Cc3cccnc3)c(=O)c2cc1C(=O)NCc1ccc(Cl)cc1` gave D1 antagonist 10, D1 PAM -4, D1 agonist -1 and D3 ag -10.
For CCc1ccccc1NC(=O)Nc1cccc(F)c1 the results were D3 antag 21, D1 antagonist -42*, D1 PAM -8, D1 agonist 17 and D3 ag 3.
Cc1cc(C)c(C(=O)N(C)CC2CCCN(CCc3ccccc3F)C2)o1 (stereo not drawn) was read as D3 antag -15, D1 antagonist -67*, D1 PAM -2, D1 agonist 1 and D3 ag -26.
Screening COc1cc(/C=C/C(=O)c2ccc(NS(=O)(=O)c3ccc(C)cc3)cc2)cc(OC)c1O returned D3 antag -18, D1 antagonist -8, D1 PAM 1, D1 agonist 7 and D3 ag -7.
Screening CC(=O)c1cccc(-c2ccnc3c2CC(C(=O)Nc2cccc(Oc4ccccc4)c2)O3)c1 (stereo not drawn) returned D3 antag inconclusive and D3 ag -1.
For CCC(=O)Oc1ccc(C/C(=N\O)c2ccc(O)cc2O)o1 the results were D3 antag 92, D1 antagonist 9, D1 PAM -1, D1 agonist 1 and D3 ag 56*.
`Cc1ccc(NC(=O)Cn2c(=O)cc(-c3ccccc3)c3c(C)nn(C)c32)c(Cl)c1` gave D1 antagonist 19, D1 PAM -1, D1 agonist 5 and D3 ag 6.
For COc1ccc(-n2c3c(cc(-c4nc(-c5ccc(Cl)cc5)cs4)c2=O)C(=O)CC(C)(C)C3)cc1Cl the results were D1 antagonist 2, D1 PAM 2, D1 agonist 2 and D3 ag -6.
`CCn1c(CNc2nc3ccccc3n2C(C)C)nc2ccccc21` gave D3 antag -59*, D1 antagonist 3, D1 PAM 0, D1 agonist 1 and D3 ag -13.
`CN1CCN(C(CNC(=O)c2c(F)cccc2F)c2ccc3c(c2)OCO3)CC1` (stereo not drawn) gave D1 antagonist 9, D1 PAM -1, D1 agonist 2 and D3 ag 3.
Screening O=C(Nc1ccccc1)Oc1cccc(Br)c1 returned D3 antag 0, D1 antagonist -2, D1 PAM -3, D1 agonist 6 and D3 ag -7.
Screening CC(=O)Cn1cnc2sc(-c3ccccc3)cc2c1=O returned D3 antag -1, D1 antagonist -36*, D1 PAM -3, D1 agonist 1 and D3 ag 2.
For C/C(=N\NC(=O)c1ccco1)c1ccc(NC(=O)c2ccccc2)cc1 the results were D3 antag 0, D1 antagonist -33*, D1 PAM -7, D1 agonist 4 and D3 ag -1.
COC(=O)CN(c1ccccc1)S(=O)(=O)c1ccc(F)cc1 was read as D3 antag -21, D1 antagonist 2, D1 PAM -6, D1 agonist 1 and D3 ag 0.
Screening Cc1ccc(C(=O)N2CCN(CCc3ccncc3)CC2)cc1 returned D1 antagonist -4, D1 PAM 0, D1 agonist 1 and D3 ag -43.
`CCOC(=O)C1CCCN(C(=O)c2cc(-c3ccc(C)cc3)on2)C1` (stereo not drawn) gave D3 antag 10, D1 antagonist -49*, D1 PAM -9, D1 agonist 1 and D3 ag 4.
COc1ccc(NC(=O)c2cc(C3CCCCN3S(C)(=O)=O)on2)c(C)c1 (stereo not drawn) was read as D3 antag -25 and D3 ag -8.
Nc1c(C(=O)Nc2nc3ccccc3s2)sc2nc(-c3cccs3)ccc12 was read as D3 antag -22, D1 antagonist 3, D1 PAM -3, D1 agonist 112* and D3 ag 3.
CCc1nnc(NS(=O)(=O)c2ccc(NC(=S)NC(=O)/C=C/c3ccc(C(C)C)cc3)cc2)s1 was read as D3 antag -129*, D1 antagonist 8, D1 PAM 0, D1 agonist 15 and D3 ag -6.
COc1cccc2cc(C(=O)N3CC(C)OC(C)C3)c(=O)oc12 (stereo not drawn) was read as D3 antag 2, D1 antagonist 4, D1 PAM -1, D1 agonist 2 and D3 ag 1.
COc1ccc(CNC(=O)Cn2c(-c3ccccc3)cc(C(C)=O)c2C)cc1OC was read as D1 antagonist -26, D1 PAM -4, D1 agonist 1 and D3 ag -10.
O=C(NC(=S)Nc1ccccc1N1CCCC1)c1cccc(F)c1 was read as D3 antag 20, D1 antagonist 10, D1 PAM -2, D1 agonist 4 and D3 ag 0.
Screening O=C(OCCN1CCN(c2ncc(C(F)(F)F)cc2Cl)CC1)c1ccc(F)cc1 returned D3 antag inconclusive, D1 antagonist 0, D1 PAM 1, D1 agonist 1 and D3 ag -20.
CCN(CC(=O)Nc1ccc(C(=O)Nc2ccc(OC)cc2)cc1)Cc1nc2ccccc2c(=O)[nH]1 was read as D3 antag 0, D1 antagonist -44*, D1 PAM 6, D1 agonist 4 and D3 ag -14.
`CC1CCCN(CCCCOc2cccc(Br)c2)C1` (stereo not drawn) gave D3 antag -83*, D1 antagonist -26, D1 PAM -7, D1 agonist 12 and D3 ag -9.
For CC1=CC(=C(C#N)c2nc3ccccc3s2)C=C(C)N1c1ccc(F)cc1 the results were D3 antag -11, D1 antagonist 7, D1 PAM -4, D1 agonist 5 and D3 ag 1.
Screening Cc1cc(C)c(C#N)c(N2CCN(Cc3ccc4c(c3)OCO4)CC2)n1 returned D3 antag -57*, D1 antagonist 6, D1 PAM -2, D1 agonist 3 and D3 ag -20.
COC(=O)C1C=CC(OC2OC(COC(C)=O)C(OC(C)=O)C(OC(C)=O)C2OC(C)=O)n2c(=O)n(-c3ccccc3)c(=O)n21 (stereo not drawn) was read as D3 antag inconclusive and D3 ag -3.
For CCOC(=O)C(C)(C)N(Cc1ccccc1C)S(=O)(=O)c1ccc(Cl)c([N+](=O)[O-])c1 the results were D3 antag -50*, D1 antagonist 0, D1 PAM 5, D1 agonist 5 and D3 ag -3.
`Cc1cccc(N2CCN(C(=O)c3ccc(-n4cncn4)c([N+](=O)[O-])c3)CC2)c1C` gave D3 antag 3, D1 antagonist -9, D1 PAM -4, D1 agonist 5 and D3 ag 4.
`CC1CC(C)(C)CC2(C1)NC(=O)N(CC(=O)Nc1cc([N+](=O)[O-])ccc1F)C2=O` (stereo not drawn) gave D3 antag 7, D1 antagonist -33*, D1 PAM -6, D1 agonist 1 and D3 ag -5.

High-throughput results (PubChem BioAssay)
